Calls of active or inactive are those of the source. How the source made its calls: active means hit-call score of the fitted dose curve at least 0.9, where 1 is the maximum; inactive means score below 0.9.

Read-out in the experiment: Glutathione S-Transferase (GSTA2), GSTA2 (gene 2939)
The experiment in a line: LTEA_HepaRG_GSTA2: Life Technologies and Expression Analysis (LTEA) Assay for Glutathione S-Transferase (GSTA2) using HepaRG (AID 2283497). To be noted: mRNA level, 48 h; actives raise or lower the signal. Here is the method:
LTEA_HepaRG is a cell based, multiplexed-readout assay that uses HepaRG, a human liver cell line, with measurements taken at 48 hours after chemical dosing on a 96-well plate.LTEA_HepaRG_GSTA2 is one of 102 assay component(s) measured in the LTEA HepaRG cell culture assay. It is a marker of Oxidative Stress.Data from the assay component LTEA_HepaRG_GSTA2 was analyzed into 1 endpoint. This assay endpoint, LTEA_HepaRG_GSTA2, was analyzed with bidirectional fitting relative to DMSO as the negative control and baseline of activity. Using a type of inducible reporter, measures of mRNA induction for gain or loss-of-signal activity can be used to understand regulation of transcription factor activity. To generalize the intended target to other relatable targets, this assay endpoint is annotated to the transferase intended target family, where the subfamily is alkyl and aryl transferase.
A total of 1060 chemcials from the ToxCast library were tested in eight-point concentration-response experiments. Cell culture and cytotoxicity assays were conducted at Thermo Fisher Scientific's Custom Services facility (Madison, WI). A single lot of human HepaRG cells (Thermo Fisher Scientific, Frederick, MD) was used for the cell culture experiments. 96-well format collagen type I coated plates of human HepaRG cells were prepared using established methods. Briefly, cryopreserved HepaRG cells were thawed, plated at a density of approximately 100,000 cells/well in HepaRG Thaw, Plate, and General Purpose media (HPRG770, Thermo Fisher Scientific), and incubated for 48 hours. 0.5% DMSO was selected as vehicle control to balance the requisite need of DMSO in HepaRG cultures to maintain differentiation (for example, baseline metabolism, proportions of hepatocytes vs. cholangiocytes), while enabling further hepatic receptor pathway activation (for example, PXR and CAR) in response to chemical exposure. 48 hours after plating, the culture medium was replaced with HepaRG Serum-Free Incudtion Media. Cells were exposed to each test chemical in duplicate and maintained in CO2 incubators for another 48 hours. Chemical plates were thawed to room temperature and 200x concentrations of treatment groups were prepared. 8-point conentration-reponse curves were made with the highest exposure at 100 uM, followed by half-log dilutions, all in 0.5% DMSO. Each test plate contained variouse controls, induction positive controls (1mM phenobarbital), cytotoxicity positive controls ([…] aflatoxin B1), vehicle controls (0.5% DMSO), and total lysis controls (0.5% DMSO). Cell morphology images were taken using an Essen IncuCyte FLR automated microscope, with six 96-well plates imaged in about 24 minutes. Images were captured and exported and JPEG files. Spent culture media was transfered to black-well plates for the LDH assay, and remaining media was sorted at -80 C for later use. Cells were treated with RLT buffer and frozen until shipped for gene expression analysis. Total RNA was isolated from the cell suspension in 75 uL of Buffer RLT (Qiagen, Germantown, MD 20874) by Quintiles/Expression Analysis (Durham, NC) using a custom isolation procedure. Total RNA from each plate well was transferred to a preamplification plate. Fluidigm's 96.96 Dynamic ArrayTM (Fluidigm, Amsterdam, the Netherlands) technology was used for gene expression analyses by quantitative reverse transcription polymerase chain reaction (qRT-PCR, performed by Quintiles/Expression Analysis, Durham, NC)89. Standard TaqManTM Assays (Applied Biosystems/ThermoFisher Scientific, Foster City, CA) were used to assess the expression of 93 genes selected based on their selectivity and sensitivity to important hepatic receptors known to be modulated by environmental chemicals; importance in human hepatocyte functionality; and hepatotoxicity. […]
As a reminder, the AC50 is the concentration at which the activity in the assay is half-maximal. Regarding `CC(=O)N1CCN(c2ccc(OC[C@H]3CO[C@](Cn4ccnc4)(c4ccc(Cl)cc4Cl)O3)cc2)CC1`, the concentration at half-maximal activity (AC50) is 11.3 µM (active). Regarding `O=C1O[C@H]([C@@H](O)CO)C(O)=C1O`, the compound was called inactive.

For the compound `Oc1ccccc1`, the result was inactive. For `CCCCCc1ccc(N)cc1`, the call was inactive.

Turning to `Cc1c2ccccc2c(C)c2c1ccc1ccccc12`, the AC50 is 39.4 µM (active). Regarding `Cc1cc2c(cc1C(F)(F)F)N(C(=O)Nc1ccc(Oc3cccnc3C)nc1)CC2`, the AC50 is 26 µM (active). Regarding `CC(O)CC(C)(C)O` (stereo not given), the compound was called inactive.

With `Clc1cc(Cl)c2c(c1)N=C1CCCCCN1C2`, the compound was called inactive. Same read-out and setting: as for `Cc1ncc(CO)c(CO)c1O`, the entry is “inactive”.

`CCCCCCCCCCCC[N+](C)(C)C`: the concentration at half-maximal activity (AC50) is 93.7 µM (active). For the compound `CCN(Cc1cccnc1)C(=O)c1cccc(Cl)c1[C@]1(C)C(=O)N(Cc2ccc(OC)cc2OC)c2ccc(Cl)cc21`, the AC50 was 25.8 µM (active). The same measure, in the same setting: as for `CC(C)(C)c1csc(-c2cc3cc(OCc4ccccc4CC(=O)O)ccc3o2)n1`, the figure is 31.9 µM (active).

For `C[C@]12CC[C@@H]3c4ccc(O)cc4CC[C@H]3[C@@H]1CC[C@H]2O`, the compound was called inactive. In the case of `COc1cc(C(=O)NC2CCN(C)CC2)ccc1Nc1ncc2c(n1)N(C1CCCC1)CC(F)(F)C(=O)N2C`, the half-maximal activity concentration (AC50) was 12 µM (active). As to `CC/C(=C(/CC)c1ccc(O)cc1)c1ccc(O)cc1`, the result was inactive. For `CCCCCCCCCCCO`, the result was inactive. Still for that read-out and setting: as for `Cc1cccc2ccccc12`, the entry is “inactive”. `NCc1cccc(C2CCN(C(=O)c3ccc(C#Cc4ccccc4F)o3)CC2)c1`: the concentration at half-maximal activity (AC50) is 78.9 µM (active). Turning to `c1ccc2ccccc2c1`, the call was inactive. In the case of `Cc1occc1C(=O)Nc1ccc(C(=O)N2CCC(F)(F)/C(=C\C(=O)N3CCC(N4CCCCC4)CC3)c3ccccc32)cc1`, the AC50 was 52 µM (active). As for `O=c1[nH]sc2ccccc12`, the result was inactive. In the case of `Oc1ccc2ccccc2c1`, the compound was classed as inactive. Turning to `CN(C)c1ccc(C(=C2C=CC(=[N+](C)C)C=C2)c2ccc(N(C)C)cc2)cc1`, the AC50 was 4.31 µM (active). Regarding `O=C(Nc1ccc(Cl)cc1)Nc1ccc(Cl)c(Cl)c1`, the AC50 is 27.2 µM (active). Consider `CCCCCCCCCC(=O)O`, for which the outcome was inactive. In the case of `Cc1ccc2oc(CN(Cc3ccccc3)C(=O)Nc3c(F)cc(F)cc3F)c(-c3ccc(Cl)cc3)c2c1`, the half-maximal activity concentration (AC50) was 44.2 µM (active).

Regarding `CN(C)C(=O)C1(N2CCCCC2)CCN(CC[C@@]2(c3ccc(Cl)c(Cl)c3)CN(C(=O)c3ccccc3)CCO2)CC1`, the concentration at half-maximal activity (AC50) is 22 µM (active).

For `c1ccc2n[nH]nc2c1`, the call was inactive. Turning to `CC[C@H](NC(=O)c1cc(F)ccc1NS(=O)(=O)c1cccc2cccnc12)c1ccccc1`, the half-maximal activity concentration (AC50) is 80 µM (active). As to `CCN(CC)C(=O)c1cc(S(=O)(=O)Cc2ccccc2)c(N2CCC(c3ccccc3)CC2)cc1N(CC)CCN(C)C`, the half-maximal activity concentration (AC50) was 4.51 µM (active).

As for `CCCOC(=O)c1cc(O)c(O)c(O)c1`, the result was inactive. On the same count and under the same terms, as for `Cc1cn([C@H]2C[C@H](N=[N+]=[N-])[C@@H](CO)O2)c(=O)[nH]c1=O`, the entry is “inactive”; as for `C[C@]12CC[C@@H]3c4ccc(O)cc4CC[C@H]3[C@@H]1CCC2=O`, “inactive”. Same read-out and setting: under `CCCCCCCC[Si](OCC)(OCC)OCC` stands “inactive”.

With `CC(C)(c1cc(Br)c(O)c(Br)c1)c1cc(Br)c(O)c(Br)c1`, the AC50 was 72.4 µM (active). The same measure, in the same setting: under `CN(C[C@@H](CC[N+]12CCC(C3CCCCC3)(CC1)CC2)c1ccc(Cl)c(Cl)c1)C(=O)c1cc(C(F)(F)F)cc(C(F)(F)F)c1` stands 34.2 µM (active). As for `O=C(O)Cn1c(=O)n(Cc2ccc(Br)cc2F)c(=O)c2ccc(Cl)cc21`, the compound was classed as inactive. Consider `O=C(O)Cc1cc(I)c(Oc2ccc(O)c(I)c2)c(I)c1`, for which the half-maximal activity concentration (AC50) was 84.7 µM (active).

In the case of `CC1(C)NC(=O)N(c2ccc([N+](=O)[O-])c(C(F)(F)F)c2)C1=O`, the AC50 is 78.4 µM (active). `Cc1ccc(C(C)C)cc1`: the call was inactive.

The record behind these values is PubChem BioAssay (EPA / NIEHS).
